Shown are actives, neighbours in structure and some others; about 6.3% of the full set was active somewhere.
MPTP block: inhibitors of mitochondrial permeability transition pore; isolated mouse mitochondria, Ca2+ swelling absorbance, 30 min; actives 1.4% (n = 360,000); inhibition, % at 10 µM; AID 602449;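 active = inhibition of 50% or more, scaled per plate between neutral and stimulator controls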;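 note: 0% = DMSO wells given calcium and 100% = 1 mM EGTA wells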
tim23-1 inh: inhibits growth of tim23-1 mutant yeast; inhibition, % at 20 µM; S. cerevisiae tim23-1 growth, BacTiter-Glo luminescence, 24 h; AID 463212; actives 1.3% (n = 330,000);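 active = growth inhibition of the mutant yeast at or above 50%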;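 note: temperature-sensitive mutant grown at 25 °C; plate controls were DMSO-treated mutant yeast for no effect and medium wells lacking yeast for full effect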
TIM10 inh: inhibits growth of TIM10 yeast strain. inhibition, % at 10 µM. actives 1.4% (n = 330,000). AID 463195. S. cerevisiae TIM10 strain growth, BacTiter-Glo luminescence, 24 h;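 active = inhibition of 40% or more at the single tested concentration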;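 note: wild-type TIM10 isogenic control strain grown at permissive 25 °C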
Mdm2 MdmX PPI: disrupts the human Mdm2-MdmX interaction. inhibition, % at 8 µM. O15151+Q00987. actives 3% (n = 330,000). SaOS-2 split-luciferase Mdm2/MdmX complementation, luminescence;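 active = inhibition of at least 50% at 8 µM in the primary screen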
tim10-1 inh: growth inhibitors of tim10-1 mutant yeast; S. cerevisiae tim10-1 ts strain growth, BacTiter-Glo, 24 h; inhibition, % at 20 µM; actives 2.2% (n = 330,000);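 active = inhibition of at least 40%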;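 note: mutant grown at 25 °C; 0% = DMSO wells with yeast and 100% = wells holding no yeast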
tim23-1 conf: confirmation of tim23-1 mutant yeast growth inhibitors; shares compounds with tim23-1 inh; inhibition, % at 20 µM; AID 463218; actives 83% (n = 4,400); S. cerevisiae tim23-1 growth, BacTiter-Glo luminescence, 24 h;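 active = inhibition above about 39% in either of two replicate wells at 20 µM, limit read from the data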;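 note: temperature-sensitive tim23-1 mutant grown at 25 °C; 0% = DMSO wells with yeast and 100% = medium wells without yeast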
* = called active by the depositor; / = not tested or not shown.

SMILES	MPTP block	tim23-1 inh	TIM10 inh	Mdm2 MdmX PPI	tim10-1 inh	tim23-1 conf
COc1ccc(F)cc1S(=O)(=O)n1nc(C)cc1C	1	95*	4	11	6	9
O=C(Nc1ccccc1C(=O)O)c1cc(S(=O)(=O)Nc2cccc(F)c2)ccc1Cl	1	-1	5	-24	1	/
c1ccc(OCCSc2nc3ccccc3[nH]2)cc1	-6	49	8	-16	-9	/
COc1ccc(OC)c(-c2csc(NC(=O)Cc3ccc(F)cc3)n2)c1	2	55*	17	34	25	43*
CCC(=O)N(c1nnc(SCC(=O)Nc2sccc2C(N)=O)s1)C1CC1	0	/	/	/	/	/
CN1C(=O)/C(=C2\SC(N3CCCCCC3)=NC2=O)c2ccccc21	3	55*	33	-18	32	44*
COc1cccc2sc3cc(NCc4ccc(C)o4)ccc3c(=O)c12	0	68*	22	-11	-18	66*
c1ccc(Nc2nc(N3CCCC3)nc(N3CCOCC3)n2)cc1	0	12	3	20	2	/
O=C(C1CCC1)N1CCc2cc(S(=O)(=O)NCC3COc4ccccc4O3)ccc21 (centres undefined)	20	1	26	26	11	/
NC(=O)C1CCN(C(=O)c2ccc3c(=O)n(Cc4ccco4)c(SCC(=O)c4ccccc4)nc3c2)CC1	0	58*	3	-16	22	18
COc1cc(C=C(C(C)=O)C(C)=O)ccc1O	1	20	12	2	30	/
CCOc1ccc(NC(=S)N2CCC(c3ccc(C)cc3)C2)cc1 (centres undefined)	2	64*	34	12	31	41*
O=C(NCc1ccc2c(c1)OCO2)c1ccc(-c2ccc(Cl)cc2)o1	8	55*	33	-4	19	54*
Cc1ccc2c(c1)COc1c3ccc(C(=O)NC(C)C)cc3nn1-2	-2	51*	32	-135	28	48*
COc1cccc(C(=O)NC(=S)N2c3ccccc3CC2C)c1OC (centres undefined)	0	51*	37	-3	22	54*
Cc1ccc(OCCCN2C(=O)C(=O)c3cccc(C)c32)cc1	-18	53*	18	20	26	62*
COc1cc2nc(CN(C)Cc3ccc(Cl)cc3)[nH]c(=O)c2cc1OC	0	7	-4	22	2	/
O=C1CCN(CC2CCCCC2)C=C1C(=O)c1ccccc1	4	/	/	/	/	/
OC(c1cccc(Cl)c1)c1nc(-c2ccc(Cl)cc2)cs1 (centres undefined)	4	/	/	/	/	/
Cc1ccc(S(=O)(=O)N2CCN(c3ccccn3)CC2)cc1	3	6	-4	-6	0	/
COc1cc(/C=C2\COC/C(=C\c3cc(OC)c(OC)c(OC)c3)C2=O)cc(OC)c1OC	2	/	/	/	/	/
CCOc1ccc(C(=O)OCCN(CC)CC)cc1	2	4	-20	-11	-10	/
COc1ccc(Br)cc1-c1nc(CCl)cs1	-2	51*	37	15	37	57*
COC(=O)[C@]12CCCCC=C1N(Cc1ccc3c(c1)OCO3)C(=O)[C@H](CC(=O)NCCCCc1ccccc1)C2	-2	/	/	/	/	/
CCCC(O)(c1ccc(Cl)cc1)C(CN1CCOCC1)c1ccc(Cl)cc1 (centres undefined)	0	57*	29	14	-3	-9
SMILES	MPTP block	tim23-1 inh	TIM10 inh	Mdm2 MdmX PPI	tim10-1 inh	tim23-1 conf
COc1ccc(O)c(C(=O)c2cnn(C(=O)c3cc(C)oc3C)c2)c1	26	58*	7	22	29	55*
CCCN1Cc2cccc(C(=O)Nc3ccc4c(c3)OCO4)c2C1=O	1	-13	11	-3	28	/
CN(C)C(=O)c1c(NC(=O)c2ccco2)sc2c1CCCCC2	-3	60*	35	-16	35	49*
O=C(COC(=O)C1CCCC1)NCc1ccc(Cl)cc1	1	3	-6	31	-10	/
CSC1=NSC2=NC(=O)/C(=C\c3cccs3)C(=N)N12	6	/	/	/	/	/
CC(C)CCN1C(=O)c2cccc3c(N)ccc(c23)C1=O	1	65*	14	-10	39	47*
Cc1cc(OCC(=O)c2ccc(C(F)(F)F)cc2)n2cnnc2n1	0	96*	-3	4	-12	0
CCc1ccc(C2CC3C(CN2S(=O)(=O)c2ccc(C)cc2)[C@@H](O)C[C@@H](c2ccc(CC)cc2)N3S(=O)(=O)c2ccc(C)cc2)cc1 (some centres undefined)	0	/	/	/	/	/
Cc1ccc(F)cc1NS(=O)(=O)c1ccc(Cl)s1	8	51*	28	14	40	50*
CCOC(=O)c1c(C=O)c2sc(C)cc2n1C	1	53*	-7	-20	-1	45*
COCCNc1nc(-c2ccccc2CO)c2sc(-c3ccccc3)cc2n1	-1	/	/	/	/	/
CCCn1nc(NC(=O)C2CCCO2)c2cc3cccc(C)c3nc21 (centres undefined)	0	52*	35	8	32	43*
COc1ccc(C2=Nc3ccccc3N(C(=O)c3ccc(C)cc3)C2C(=O)Nc2c(C)cccc2C)cc1 (centres undefined)	2	/	/	/	/	/
CC(=O)Oc1c(S(=O)(=O)c2ccc(C)cc2)c(C)nn1C(C)(C)C	1	52*	23	43	34	39
COc1ccc(-c2cc3nc(C)cc(-c4ccc(OC)cc4)n3n2)cc1	1	18	15	23	19	/
O=C(Nc1nc(-c2ccc(S(=O)(=O)N3CCCCCC3)cc2)cs1)c1ccccc1	5	6	14	30	14	/
CCCCN1C(N)=NC[C@@H]1Cc1ccc(O)cc1	-1	4	6	26	4	/
COc1cc(C=O)c(Br)cc1OCc1ccc(C)cc1	2	65*	39	6	13	57*
CC(=O)Nc1ccc(C2=CC(=O)C[C@H](c3ccc(Cl)cc3)C2)cc1	1	51*	16	2	19	42*
O=C(NCC(F)(F)F)c1[nH]c(C(F)(F)F)nc1-c1ccccc1	1	/	/	/	/	/
COc1ccc(S(=O)(=O)N2CCN(Cc3cccc(Cl)c3)CC2)cc1	-7	51*	26	-13	26	53*
CC(C)Cc1cc(C(=O)O)c2ccccc2n1	-1	15	3	-20	4	/
CCC1=NN(C(=O)c2ccc(C)cc2)C(O)(c2ccc(Br)cc2)C1 (centres undefined)	7	38	9	6	30	/
Nc1c(N(Cc2ccco2)C(=O)c2ccc(Br)cc2)c(=O)[nH]c(=O)n1Cc1ccccc1	0	59*	17	23	6	72*
O=C(Cc1ccccc1)NNC(=O)Nc1cccc(Cl)c1	0	51*	9	17	-4	11
O=C1c2cccc3c(Cl)ccc(c23)C(=O)N1O	2	61*	10	8	23	69*
Cc1c(N2C(=O)/C(=C\c3ccccc3O)SC2=S)c(=O)n(-c2ccccc2)n1C	1	67*	32	3	24	63*
COc1ccc(C(=O)/C=C2\C(=O)Nc3ccc(Br)cc32)cc1	0	/	/	/	/	/
